NR5A2 inv ag = NR5A2 inverse agonism in reporter assay; HEK293T StAR-luciferase reporter, LRH-1 transfected, 24 h; inhibition, % at 3.6 µM; 360,000 compounds, 0.13% hits; AID 602396;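 active = inhibition above the mean inhibition of all tested compounds plus 3 SD, cut at about 73% in these data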;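 note: 0% = DMSO wells and 100% = reporter-only cells lacking LRH-1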
NCOA3 inh = inhibits human SRC3 coactivator | Q9Y6Q9 | HEK293 GAL4-SRC3 luciferase reporter, luminescence | inhibition, % at 3.6 µM | 360,000 compounds, 0.17% hits;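 active = inhibition above a per-campaign cutoff, the mean of all compounds plus 3 SD, cut at about 60% in these data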;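 note: 0% = DMSO-treated cells and 100% = gossypol-treated cells at 36 µM; higher means less SRC3-driven luciferase light from the GAL4 reporter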
Target sequence (Q9Y6Q9 whole entry, looked up, the tested form may be a part): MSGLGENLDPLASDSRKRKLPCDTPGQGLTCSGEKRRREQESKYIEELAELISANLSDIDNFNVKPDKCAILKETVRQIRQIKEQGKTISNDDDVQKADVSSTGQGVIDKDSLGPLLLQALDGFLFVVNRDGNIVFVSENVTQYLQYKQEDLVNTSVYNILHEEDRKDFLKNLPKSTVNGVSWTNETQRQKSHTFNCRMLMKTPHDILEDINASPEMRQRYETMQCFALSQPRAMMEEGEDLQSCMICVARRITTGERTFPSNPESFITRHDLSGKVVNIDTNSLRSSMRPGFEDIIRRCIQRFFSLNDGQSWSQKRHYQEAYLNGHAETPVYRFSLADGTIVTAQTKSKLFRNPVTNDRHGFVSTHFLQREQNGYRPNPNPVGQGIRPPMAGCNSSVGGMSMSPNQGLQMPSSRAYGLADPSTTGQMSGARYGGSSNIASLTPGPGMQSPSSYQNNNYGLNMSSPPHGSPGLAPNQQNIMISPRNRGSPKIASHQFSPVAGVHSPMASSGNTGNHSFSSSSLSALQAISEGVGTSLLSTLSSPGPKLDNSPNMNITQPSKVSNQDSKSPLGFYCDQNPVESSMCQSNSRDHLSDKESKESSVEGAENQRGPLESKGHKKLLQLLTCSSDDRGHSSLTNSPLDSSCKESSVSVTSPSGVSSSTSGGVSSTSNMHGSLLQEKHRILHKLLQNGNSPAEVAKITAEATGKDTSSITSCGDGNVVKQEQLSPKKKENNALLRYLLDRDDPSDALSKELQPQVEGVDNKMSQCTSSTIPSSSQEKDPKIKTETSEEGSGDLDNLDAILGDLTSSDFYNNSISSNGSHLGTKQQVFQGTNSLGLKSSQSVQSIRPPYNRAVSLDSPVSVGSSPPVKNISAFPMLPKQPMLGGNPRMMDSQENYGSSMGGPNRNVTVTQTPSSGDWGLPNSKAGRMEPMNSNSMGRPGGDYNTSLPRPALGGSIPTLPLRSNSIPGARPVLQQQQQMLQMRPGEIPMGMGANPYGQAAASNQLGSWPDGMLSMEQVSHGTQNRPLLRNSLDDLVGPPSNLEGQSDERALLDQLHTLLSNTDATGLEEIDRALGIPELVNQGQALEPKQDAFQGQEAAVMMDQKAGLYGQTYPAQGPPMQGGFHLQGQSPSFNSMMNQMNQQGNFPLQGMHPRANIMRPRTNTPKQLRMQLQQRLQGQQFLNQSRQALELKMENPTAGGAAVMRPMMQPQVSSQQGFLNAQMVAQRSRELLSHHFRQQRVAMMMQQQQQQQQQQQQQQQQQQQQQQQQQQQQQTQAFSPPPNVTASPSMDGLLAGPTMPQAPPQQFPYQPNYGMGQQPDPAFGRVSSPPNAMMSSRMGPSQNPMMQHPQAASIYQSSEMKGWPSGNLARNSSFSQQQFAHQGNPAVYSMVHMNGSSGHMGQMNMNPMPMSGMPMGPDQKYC
NCOA2 inhibitor = human SRC2 (NCOA2) inhibition; Q15596; HEK293 GAL4-SRC2 luciferase reporter, luminescence; inhibition, % at 9 µM; 370,000 compounds, 0.17% hits; AID 651957;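 active = inhibition above the mean inhibition of all tested compounds plus 3 SD, set per campaign, cut at about 52% in these data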;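 note: 0% = DMSO treated cells and 100% = cells given Gossypol at 36 µM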
NCOA1 inh = inhibits human SRC1 coactivator; Q15788; HEK293 GAL4-SRC1 luciferase reporter, luminescence; inhibition, % at 3.6 µM; 360,000 compounds, 0.12% hits; AID 588354;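 active = inhibition above the campaign mean plus 3 SD, with each screening campaign given its own cutoff, cut at about 60% in these data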;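 note: 0% = DMSO treated cells and 100% = gossypol at 36 µM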
LMP1 NFkB inh = reduces LMP1-driven NF-kappaB luciferase signal; LMP1-induced NF-kappaB luciferase reporter cells, luminescence; inhibition, % at 12.5 µM; 350,000 compounds, 0.69% hits; in the data active = inhibition above about 41%;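 note: 0% = neutral control wells and 100% = reference inhibitor control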
* = called active by the depositor; . = not tested or not shown. Compounds with a hit are over-represented: about 0.78% of the library has one in this group of screens.

SMILES	NR5A2 inv ag	NCOA3 inh	NCOA2 inhibitor	NCOA1 inh	LMP1 NFkB inh
O=C(N/N=C\c1c(O)ccc2ccccc12)c1cncc(Br)c1	27.7	68.6*	17.0	50.5	38.5
CCNc1ccc(Br)cc(C(=O)/C=C/c2ccc(Cl)cc2)c1=O	2.8	-7.8	.	-32.3	-93.7
CC(=NNC(=S)N1CC2CCC(CC2)C1)c1cccc(C)n1	6.0	-6.3	1.4	-19.5	78.8*
CCOc1ccc(-c2cc(CCCC(=O)NCc3ccco3)no2)cc1	9.4	-19.8	60.0*	-2.9	14.2
COC(=O)c1nn(-c2ccc3c(c2)CCN3C(C)=O)cc1O	-49.7	3.1	41.5	-0.9	55.2*
N=c1c2c(-c3ccccc3)c(-c3ccccc3)n(Cc3ccco3)c2ncn1CCCN1CCOCC1	-3.9	15.5	-14.7	10.4	-12.4
CCc1n[n+](CC(=O)c2ccccc2)c(N)s1	-128.8	-52.0	-10.0	-51.7	52.1*
O=Cc1cc(CCC(=O)O)ccc1O	3.2	8.6	1.6	-13.3	53.3*
COc1ccc(C[C@H](N)C(=O)N[C@H]2[C@@H](O)[C@H](n3cnc4c(N(C)C)ncnc43)O[C@@H]2CO)cc1	102.0*	95.0*	86.3*	94.3*	-21.1
C/C=C/C(=O)N1CCC(C(=O)NC2CCCc3ccccc32)CC1 (configuration not stated)	.	.	-0.1	.	.
CC(O)CC(=O)OC[C@]12CC[C@H]3[C@@](C)(CC[C@H]4C(C)(C)CCC[C@]34C)[C@@H]1CC(C1=CC(=O)OC1O)O2 (some centres not stated)	77.5*	57.7	41.9	37.8	.
CCOc1ccc(-c2cc(CCCC(=O)NCc3ccc(C)cc3)no2)cc1	33.3	7.3	64.6*	12.8	-3.3
O=C(NC1CCCC1)C(c1ccccc1)n1c(-c2cccs2)nc2ccccc21 (configuration not stated)	-3.7	.	2.4	.	.
CC[C@H](CCCc1ccc(F)cc1)CN(Cc1ccc(OC)cc1)S(=O)(=O)c1ccc(C)cc1	.	.	-39.0	.	.
COCCN1CSC(=S)N(Cc2ccco2)C1	-7.9	1.8	-17.8	-0.8	44.8*
COc1ccc(NC(=O)N(Cc2cc3ccc(OC)cc3[nH]c2=O)CC2CCCO2)cc1 (configuration not stated)	7.1	-7.8	-17.4	-3.6	-8.5
CCCCOCCCNC(=O)C[C@H]1C[C@@]2(C(=O)OC)C(=C[C@H](C(C)C)O[C@@H]2C2CC2)N(Cc2ccc(Cl)cc2Cl)C1=O	.	.	-7.6	.	.
COc1ccc(-c2cc(-c3nnc(SCc4cccc5ccccc45)n3N)[nH]n2)cc1	.	.	10.7	.	.
Cc1ccccc1CN(c1ccc(C(=O)NCc2cccnc2)cc1)S(C)(=O)=O	-4.2	14.0	-1.4	22.4	52.0*
COc1ccc2nc(-c3ccccn3)[nH]c2c1	-137.7	-86.8	-40.3	-87.1	4.2
COc1ccccc1OCc1ccc(C(=O)c2ccccc2)cc1	-27.9	-30.6	-27.0	-19.9	62.6*
O=C(N/N=C/c1cc2c3c(c1O)CCCN3CCC2)c1ccccc1O	63.1	68.5*	6.8	65.8*	65.4*
COC(=O)C1CN(C2CC2)CCS(=O)(=O)N1Cc1cn(Cc2ccc(OC)cc2)nn1 (configuration not stated)	.	.	10.1	.	.
O=S1(=O)c2ccc(N3CC[C@@H](O)C3)cc2O[C@@H]2CCN1C2	.	.	-12.9	.	.
CN(c1ccccc1)S(=O)(=O)c1ccc(NC(=O)c2nc(S(C)(=O)=O)ncc2Cl)cc1	-1.6	-20.1	56.4*	-25.7	-3.4
SMILES	NR5A2 inv ag	NCOA3 inh	NCOA2 inhibitor	NCOA1 inh	LMP1 NFkB inh
Cc1ccc(/C=C2\SC(=S)N(CCCC(=O)Nc3ccc(O)cc3)C2=O)cc1	8.9	46.7	66.5*	22.8	38.7
Oc1c(CN2CCc3ccccc3C2)cc(Cl)c2cccnc12	21.0	-23.0	.	-6.6	84.9*
O=C(NN=Cc1c(O)ccc2ccccc12)c1ccncc1	91.0*	75.4*	40.2	41.3	62.2*
COc1ccc(S(=O)(=O)Nc2cc(Sc3ncn[nH]3)c(O)c3ccccc23)cc1	.	.	61.1*	.	.
COc1cc2c(cc1OC)CN1CCc3cc(OC)c(OC)cc3C1C2 (configuration not stated)	15.6	0.0	3.0	-15.4	.
CC(=O)N1[C@H](CO)[C@@H](c2ccccc2)[C@@H]1CN(C(=O)c1ccc(F)cc1)C(C)C	.	.	-18.0	.	.
CCOC(=O)C(=CNc1ccc2c(c1)CCN2C(C)=O)C(=O)OCC	-13.0	12.4	6.4	-13.1	49.3*
CN1[C@H](Cc2ccccc2)COc2cc(N3CCCC3)ccc2S1(=O)=O	.	.	-0.2	.	.
Cc1c(Cl)cccc1NC(=O)Nc1c(C)n(C)n(-c2ccccc2)c1=O	-14.6	0.4	-18.1	6.6	-7.2
CCOC(=O)CS(=O)(=O)c1nc(-c2ccc(F)cc2)cc(C(F)(F)F)n1	-27.8	-10.0	.	-45.1	69.0*
COc1ccc(-c2nc(CN3CCC(C(=O)N4CCOCC4)CC3)c(C)o2)cc1C	-29.1	0.0	9.3	-17.7	65.8*
CCC(NC(=O)c1cccc2c1C(=O)N(Cc1cccnc1)C2)c1ccccc1 (configuration not stated)	.	.	11.1	.	.
